# According to article PMC4336329 (PLoS ONE, 2015):
# The whole screen tested about 310,000 compounds, of which about 14,000 (4.5%) showed an effect of 50% or more. Effects have a minus sign here. The sample as a whole holds a higher share of strong results than the screen did.
# Biological target: human ether-à-go-go-related gene (hERG) potassium channel (human, UniProt Q12809)
# Assay: primary screen, population patch clamp on CHO cells stably expressing hERG; higher = less effect of the substance
# 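Also: peak tail current of the secondary pulse compared with the same well before compound.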
# Chain of human ether-à-go-go-related gene (hERG) potassium channel (Q12809 whole entry, looked up): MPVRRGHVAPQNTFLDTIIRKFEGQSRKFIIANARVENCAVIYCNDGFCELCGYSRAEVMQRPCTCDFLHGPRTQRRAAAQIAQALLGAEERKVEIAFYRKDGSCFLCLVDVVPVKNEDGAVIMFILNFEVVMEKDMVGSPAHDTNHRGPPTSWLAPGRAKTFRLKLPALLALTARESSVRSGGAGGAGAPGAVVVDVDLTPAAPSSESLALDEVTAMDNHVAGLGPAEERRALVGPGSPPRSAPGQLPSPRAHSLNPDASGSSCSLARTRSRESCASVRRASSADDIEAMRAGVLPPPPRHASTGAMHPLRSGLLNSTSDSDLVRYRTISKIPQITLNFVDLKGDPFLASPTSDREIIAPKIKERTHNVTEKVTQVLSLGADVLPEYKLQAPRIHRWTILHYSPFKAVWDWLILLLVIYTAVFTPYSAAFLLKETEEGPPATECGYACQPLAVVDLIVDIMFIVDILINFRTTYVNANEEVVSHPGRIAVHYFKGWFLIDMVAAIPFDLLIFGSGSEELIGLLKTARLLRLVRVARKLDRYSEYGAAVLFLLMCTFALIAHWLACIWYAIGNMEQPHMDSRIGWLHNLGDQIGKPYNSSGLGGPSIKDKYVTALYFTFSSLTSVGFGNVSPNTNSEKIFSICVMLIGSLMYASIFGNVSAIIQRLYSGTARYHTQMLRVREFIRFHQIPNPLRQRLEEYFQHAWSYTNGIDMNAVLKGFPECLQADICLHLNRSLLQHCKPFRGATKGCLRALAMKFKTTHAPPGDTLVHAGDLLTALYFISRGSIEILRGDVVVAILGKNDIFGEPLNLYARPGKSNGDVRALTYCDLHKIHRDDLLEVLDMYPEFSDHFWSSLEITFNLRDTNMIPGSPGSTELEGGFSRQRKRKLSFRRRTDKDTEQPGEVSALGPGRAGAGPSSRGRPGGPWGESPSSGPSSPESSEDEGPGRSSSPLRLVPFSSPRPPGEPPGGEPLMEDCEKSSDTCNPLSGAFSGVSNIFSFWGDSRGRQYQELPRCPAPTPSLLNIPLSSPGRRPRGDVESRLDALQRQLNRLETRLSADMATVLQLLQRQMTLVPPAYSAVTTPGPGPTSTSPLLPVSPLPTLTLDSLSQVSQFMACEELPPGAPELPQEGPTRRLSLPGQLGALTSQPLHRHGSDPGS
row,SMILES,"hERG current change (%, negative = inhibition) at 10uM [%]"
1,COC(=O)c1cc(C#N)c(OC(C)C)nc1C,-6.52
2,Cc1nc(N/N=C/c2ccc(Br)cc2)cc(N2CCOCC2)n1,-0.525
3,COCCNC(=O)c1onc(CSc2nc3ccccc3[nH]2)c1C(=O)NCCOC,-14.3
4,COc1ccc(N2CCN(c3cc(C)c4cccc(C)c4n3)CC2)cc1,22.7
5,CCOC(=O)N1CCN(C(=O)C2CCN(S(=O)(=O)c3c(C)cc(C)cc3C)CC2)CC1,-22.9
6,CC1CCN(c2oc(-c3ccccc3F)nc2C#N)CC1,-10.7
7,O=C(Nc1cccc(S(=O)(=O)N2CCCCCC2)c1)C1CCC1,-57.4
8,Cc1ccc(NC(=O)c2cc(CC(C)C)nc3ccccc23)cc1,11
9,CNC(=O)COC(=O)c1cc(NC(=O)c2ccco2)c(OC)c(OC)c1,2.4
10,Cc1ccc(C(=O)NC2CCCN(c3ccc(C(F)(F)F)cn3)C2)cn1 (stereo not shown),-2.75
11,CS(=O)(=O)Nc1ccc(C2=NN(S(=O)(=O)c3ccccc3)C(c3cccs3)C2)cc1 (stereo not shown),-70.3
12,Cc1ccc(CN2CCN(Cc3cccc(-n4cccn4)c3)CC2CCO)cc1 (stereo not shown),-74.5
13,Cc1ccc(S(=O)(=O)N2CCOCC2)cc1C(=O)Nc1cccc(S(=O)(=O)N2CCCC2)c1,-38.3
14,O=C(N/N=C1\CCCc2ccccc21)c1ccc([N+](=O)[O-])cc1Cl,-3.01
15,O=C(Nc1ccc(Cc2ccncc2)cc1)c1cc([N+](=O)[O-])ccc1N1CCOCC1,-39
16,O=C(O)c1cc2c(ccc3ccccc32)o1,4.33
17,Clc1ccc(CSc2nnc(-c3ccncc3)o2)c(Cl)c1,0.528
18,O=C(NCc1ccccc1Cl)C1CCN(S(=O)(=O)N2CCCC2)CC1,12.5
19,O=C(N/N=C/c1c(O)n(CCC2=CCCCC2)c(=S)[nH]c1=O)c1ccccc1,7.94
20,CCc1nc(N2CCN(C(=O)c3ccccc3)CC2)c(C#N)c2c1COC(C)(C)C2,-46.5
21,COC(=O)c1sccc1NC(=O)C1CCCCC1C(=O)O (stereo not shown),14.7
22,Cn1c(=O)n(Cc2ccccc2F)c2ccccc21,-16.3

row,SMILES,"hERG current change (%, negative = inhibition) at 10uM [%]"
1,Cc1nnc(SCC(=O)NC2CCCc3c2cnn3-c2ccccc2F)o1 (stereo not shown),20.5
2,COC(=O)C1CCN(Cc2cn(Cc3ccccc3)nc2-c2cc3ccccc3o2)CC1,-75.9
3,O=C(CN(Cc1ccccc1Cl)C(=O)c1csnn1)NC1CCCC1,-13.6
4,COc1ccc(C(=O)NCC(=O)N/N=C/c2ccco2)cc1OC,25.9
5,O=[N+]([O-])c1cccc(S(=O)(=O)Nc2ccc(S(=O)(=O)Nc3nccs3)cc2)c1,13.9
6,CC1=C(C#N)C(NC(=O)C2CC2)(C(F)(F)F)C(=O)N1 (stereo not shown),-2.06
7,C#CCOc1ccc(/C=C2/C(=O)N(c3cccc(C(=O)O)c3)N=C2C)cc1OC,-2.13
8,Cc1cc(=O)n(C)c(=O)n1CCCCCCOc1ccc([N+](=O)[O-])cc1,-63.9
9,C/C(=N/NC(=O)CN1CCN(S(=O)(=O)c2ccc(Br)cc2)CC1)c1ccncc1,-80.3
10,N#C/C(=C/c1ccc(Sc2nc3ccccc3[nH]2)o1)c1ccccc1F,-7.86
11,CCCCCCNC(=O)N[C@@H](C(=O)NCCC[C@H]1CN2C(=NC[C@@H]2Cc2ccccc2)N1CCc1cccc(OC)c1)C(C)C,-18.7
12,Nc1cc(-c2ccc(Cl)cc2)nn1S(=O)(=O)c1ccc(Cl)cc1,19.1
13,CSc1ccc(C(=O)C2CCCN(C(=O)c3cccnc3SC)C2)cc1 (stereo not shown),-32.4
14,CCN1CCN(c2cc(C)c3cc(NC(=O)c4cncc(Br)c4)ccc3n2)CC1,-51.8
15,COc1ccc(NC(=O)CN2C3CCC2CC(O)(c2cccnc2)C3)cc1OC (stereo not shown),0.385
16,Cc1ccc(OCCCCNC2CCCC(C)C2C)c(C)c1.O=C(O)C(=O)O (stereo not shown),-56.9
17,O=S(=O)(NCC(c1cccnc1)N1CCN(c2ccc(F)cc2)CC1)c1cc(F)ccc1F (stereo not shown),-65.8
18,CCN(CC)c1ccc(/C=N/NC(=O)c2cccc(S(=O)(=O)N3CCOCC3)c2)cc1,-24.4
19,C=CC(=O)N1c2ccccc2Sc2ccc(NC(=O)OCC)cc21,0.408
20,CCCCOC(=O)Cn1c(=N)n(CCN(CC)CC)c2ccccc21,-52.3
21,Cc1cc(OC(=O)c2cccs2)ccc1C(C)C,12.1
22,COc1ccc(C(=O)N2CCN(c3ccc(C)cc3)CC2)cc1OC,-21.8

row,SMILES,"hERG current change (%, negative = inhibition) at 10uM [%]"
1,O=C(NCc1ccc2c(c1)OCO2)C1CCCN1C(=O)Nc1ccc(Cl)cc1 (stereo not shown),-17.4
2,COC(=O)Cc1c(CSc2ccccc2)oc2ccc(O)c(CN(C)C)c12,-47.8
3,CCOC(=O)CSc1nnc(-c2cccc(Cl)c2)n1CC,-3.47
4,COC(=O)c1ccc(CN2CCC(Oc3cccc(C(=O)N4CCOCC4)c3)CC2)cc1,-22.7
5,O=C1OC/C(=C(/O)c2ccc(Cl)cc2)C1=O,17
6,O=C(Nc1cccc(S(=O)(=O)N2CCOCC2)c1)[C@@H]1CCCN1S(=O)(=O)c1ccc(Cl)cc1,-62.8
7,C1=C(c2c[nH]c3ccccc23)CCNC1,7.59
8,CCCCN(CC)C(=O)C1CCC(CNS(=O)(=O)c2cccc3nsnc23)CC1 (stereo not shown),-23.7
9,CC(C)CNC(=O)C(=O)NC1CCCC1,11.7
10,O=C(c1ccccc1F)N1CCc2ccccc21,-7.14
11,Cl.NCCOc1ccccc1-c1ccccc1,-11.1
12,O=C(CN1CCN(Cc2ccc(Cl)cc2)C1=O)NCCCN1CCN(c2ccc(F)cc2)CC1,-81
13,Cc1noc(C)c1COc1cccc(C(=O)N(C)Cc2nc3ccccc3c(=O)[nH]2)c1,-23.5
14,O=S(=O)(NCC1(N2CCOCC2)CCCCC1)c1ccc(Cl)cc1C(F)(F)F,-0.581
15,Cc1c(C(=O)N2CCCc3ccccc32)oc2ccc(S(=O)(=O)N3CCOCC3)cc12,-44.2
16,C/C(=N\NC(=O)c1cccc(S(=O)(=O)N2CCOCC2)c1)c1ccc(C)cc1,-3.88
17,CC(C)(C)[C@H]1C=C(C(=O)NCc2ccccc2)O[C@@H](OCc2ccc(CO)cc2)C1,-12.9
18,C[C@]12CC[C@@H](O)C[C@@H]1CC[C@@H]1[C@@H]2CC[C@]2(C)C(=O)CC[C@@H]12,5.99
19,CCc1ccc(NC2=NCC(c3ccccc3)S2)cc1 (stereo not shown),-17.5
20,COc1ccc(C2c3ccc4ccccc4c3Oc3ncn(CCCO)c(=N)c32)cc1OC (stereo not shown),-62.3
21,C=CCn1c(SCCC(=O)O)nnc1-c1cccs1,6.75
22,Cc1cccc(-c2nc3c(c(SCC(=O)N4CCOCC4)n2)Cc2c(CO)cnc(C)c2O3)c1,5.78

row,SMILES,"hERG current change (%, negative = inhibition) at 10uM [%]"
1,c1ccc(-c2cn(C[C@H]3CC[C@@H]([C@@H]4CC[C@H](Cn5cc(-c6ccccn6)nn5)O4)O3)nn2)nc1,-6.73
2,C=CCN1C(=O)c2ccc(C(=O)N(C)CC(=O)Nc3ccccc3Br)cc2C1=O,4.17
3,O=C(c1ccc(OC2CCN(Cc3ccc(C(F)(F)F)cc3)CC2)cc1)N1CCCCC1,-57.2
4,COc1cccc(CNCCc2ccc(F)cc2)c1.O=C(O)C(=O)O,-9.82
5,COc1ccc(N=N/C(C(C)=O)=C(/C)O)cc1,-24.5
6,S=c1[nH]nc(-c2ccc(Cl)cc2)n1/N=C/C=C/c1ccco1,15.3
7,COc1cc(/C=N/NC(=O)CSc2n[nH]c(=O)[nH]c2=O)cc(OC)c1O,28.8
8,CCNC(=O)CC1C(=O)N(c2ccccc2)C(=O)N1CCC(C)C (stereo not shown),5.26
9,Cc1cccc(Cn2c(C(=O)OC(C)C)cc3c2ccn3C)c1,6.07
10,Cc1c(C)n(C)c2ccc([N+](=O)[O-])cc12,-4.04
11,Cc1nn(CC(=O)NCC(C)c2ccccc2)c(=O)c2cc3occc3n12 (stereo not shown),-3.5
12,O=C(Cn1nc(C(=O)O)c2ccccc2c1=O)NCC1CCCO1 (stereo not shown),20
13,CC(=NCCO)c1c(O)n(C2CCCCC2)c(=O)[nH]c1=O,-5.36
14,Cc1cc(C)n(Cc2ccc(C(=O)Nc3ccc(Br)cc3C)o2)n1,-19.4
15,CCCn1c(=O)c2ccccc2n2c(SCc3c(C(=O)OCC)oc4ccccc34)nnc12,-43.5
16,Cc1c(CCOC(=O)c2ccccc2)sc[n+]1CC(=O)c1ccc(Br)cc1.[Br-],-77
17,CSCC[C@H](NC(=O)N1CCn2c1nc1ccccc12)C(=O)NCc1ccco1,-19.1
18,O=C(COc1ccc(F)cc1)N(Cc1ccc(Cl)cc1)C1CCS(=O)(=O)C1 (stereo not shown),-38.7
19,CCn1c(CNC(=O)c2ccc(Cl)cc2)nnc1SCC(=O)NC1=NCCS1,18
20,C#CCOC(=O)C[N+](C)(C)CC#Cc1ccccc1.[Cl-],33.3
21,O=C(NNc1cc(Cl)ccc1Cl)c1cccs1,7.63
22,Cn1c(SCC(=O)Nc2ccccc2C(F)(F)F)nc2c(c1=O)SCC2,-57
